Compound activity: PubChem, National Center for Advancing Translational Sciences (NCATS)
This excerpt belongs to a sample that is enriched for hits.
HT1080NT lethal: kills 2HG-producing HT-1080-NT fibrosarcoma cells. HT-1080-NT fibrosarcoma viability, CellTiter-Glo ATP luminescence, 48 h. Potency, µM (highest dose often 46.1 µM), inactives show top-dose activity, negative = less viability, usual class: cytotoxic. 360,000 compounds, 1.6% hits;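 also: NT is the 2HG producing partner of a matched IDH1 knockdown line; potency is read from the fitted curve at half-maximal effect; 0% = DMSO-treated cells and -100% = media-only wells without cells; nearly all actives have a fitted effect of over 55% in size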
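Luminescent CellTiter-Glo readout after 48 hours of compound exposure at 37 degrees C defined viability of HT-1080-NT cells. Activity was normalized to DMSO wells and cell-free media wells; concentration-response curves were fitted and assigned curve classes.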
TDP1 cell CPT: growth inhibition of DT40 Tdp1-/-;hTDP1 cells with camptothecin (screen for TDP1 inhibitors). chicken DT40 Tdp1-/-;hTDP1 cells + 20 nM CPT, ATP luminescence, 48 h. Potency, µM (top dose mostly 46.2 µM), without a hit: top-dose activity change, negative = growth inhibition, most hits filed as inhibitors. 420,000 compounds, 12% hits. AID 686979; also: potency is read from the fitted curve at half-maximal effect; nearly all actives have a fitted effect of over 55% in size
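Chicken DT40 Tdp1-/- cells complemented with human TDP1, 400 cells/well, exposed to compounds plus 20 nM camptothecin for at least 48 h at 37 C; viability read as ATP content by CellTiter-Glo luminescence.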
12-LOX inh: ALOX12 (human) lipoxygenase inhibition; 580,000 compounds, 1.1% hits; Potency, µM (titrated, usually from 108 µM), inactives show at the top dose activity change, negative = inhibition, most hits filed as inhibitors; purified 12hLO, xylenol orange hydroperoxide absorbance; AID 1671190; P18054; also: potency is read from the fitted curve at half-maximal effect
Target sequence (P18054 whole entry, looked up): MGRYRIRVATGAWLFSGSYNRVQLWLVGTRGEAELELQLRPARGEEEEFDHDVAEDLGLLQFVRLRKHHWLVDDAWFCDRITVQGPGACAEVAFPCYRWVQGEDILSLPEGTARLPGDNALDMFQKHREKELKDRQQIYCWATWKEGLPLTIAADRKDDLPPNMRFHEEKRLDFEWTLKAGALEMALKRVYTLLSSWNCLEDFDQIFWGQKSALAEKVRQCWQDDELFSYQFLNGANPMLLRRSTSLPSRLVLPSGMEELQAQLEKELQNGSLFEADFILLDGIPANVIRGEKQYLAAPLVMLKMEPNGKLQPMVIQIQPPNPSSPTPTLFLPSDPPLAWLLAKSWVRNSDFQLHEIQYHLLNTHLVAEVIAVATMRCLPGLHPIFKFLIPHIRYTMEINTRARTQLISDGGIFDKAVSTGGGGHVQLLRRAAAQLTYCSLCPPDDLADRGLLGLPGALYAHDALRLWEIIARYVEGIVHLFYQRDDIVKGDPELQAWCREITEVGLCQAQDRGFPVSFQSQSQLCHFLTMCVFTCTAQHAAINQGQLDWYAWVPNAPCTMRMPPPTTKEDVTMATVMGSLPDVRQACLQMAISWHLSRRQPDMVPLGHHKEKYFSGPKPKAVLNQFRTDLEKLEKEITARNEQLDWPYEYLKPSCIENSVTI
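Hydroperoxide product was detected by ferrous iron/xylenol orange as the 573 to 405 nm absorbance ratio. Arachidonic acid at 40 uM (final) was turned over for 30 min at room temperature by 150 nM human 12hLO, pH 7.0 Hepes buffer, after 15 min compound preincubation.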
IL-1B inflam inh: blocks inflammasome-driven IL-1 beta release. 360,000 compounds, 4.7% hits. activity change, % at 57.5 µM. AID 743279. THP-1 LPS/ATP IL-1B secretion, AlphaLISA, 16 h; hits give low values; in the data active = activity change below about -50%; inconclusive = mostly about -30% to -49%
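THP-1 cells pretreated 1 hr with compounds (up to 57.5 uM final), then stimulated with LPS (250 ng/mL final) plus ATP (1.25 mM final); secreted IL-1B measured by AlphaLISA after 16 hr, decreased signal indicating inhibition.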
TDP1 cell noCPT: qHTS for Inhibitors of human tyrosyl-DNA phosphodiesterase 1 (TDP1): qHTS in cells in absence of CPT; 420,000 compounds, 15% hits; Potency, µM (titrated, usually from 46.2 µM), without a hit: at the highest dose activity change, negative = growth inhibition, actives largely listed as inhibitors; DT40 Tdp1-/- hTDP1 cells, no CPT, ATP luminescence, 48 h; AID 686978, 2013; also: potency is read from the fitted curve at half-maximal effect; nearly all actives have a fitted effect of over 55% in size
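Chicken DT40 Tdp1-/- cells stably complemented with human TDP1 were seeded at 400 cells/well with DMSO in place of 20 nM camptothecin. After compound pinning, cells grew at least 48 hr at 37 °C; viability read by CellTiter-Glo luminescence.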
HT1080 IDH1KD tx: toxicity to HT-1080 IDH1 knockdown cells (counter line); Potency, µM (highest dose often 46.1 µM), for the others: top-dose activity, negative = toxicity, usual class: cytotoxic; HT-1080 IDH1 knockdown viability, ATP luminescence, 48 h; AID 686971; 360,000 compounds, 2% hits;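 also: potency is read from the fitted curve at half-maximal effect; 0% = DMSO wells and -100% = cell-free medium wells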
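CellTiter-Glo luminescence after 48 h compound exposure at 37 degrees C of IDH1-knockdown HT-1080 cells in 5% FBS RPMI. %Activity scaled between DMSO wells and cell-free media wells, with curves fitted and assigned curve classes.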
Starred values were filed as active, the others as inactive; ? = inconclusive; · = no result given; ! = a repeat was not active; [ ] = remark or other dose. Unless noted, calls follow the shape of the dose curve; as a rule, active = well fitted curve in the direction sought with a large enough effect; inconclusive = small, poorly fitted or top-dose-only effect, or another doubt; inactive = no such curve, though single readings can be large; an effect the other way counts as inactive or inconclusive. Unless noted, % is scaled to controls: 0 for no effect and ±100 for the full control effect.

SMILES | HT1080NT lethal | TDP1 cell CPT | 12-LOX inh | IL-1B inflam inh | TDP1 cell noCPT | HT1080 IDH1KD tx
Cc1cc(C)c2c(N)c(C(=O)Nc3ncc(C)s3)sc2n1 | ? | 16.4µM* | 0.0%[57.4 µM] | -19.4 | 18.4µM* | ?
CCNC(=S)N(CCc1c(C)[nH]c2ccccc12)Cc1cc(OC)c(OC)c(OC)c1 | -4.0% | 16.4µM* | ? | -26.1 | 10.3µM* | -10.5%
COc1ccccc1N1CCN(CC(=O)c2c(C)[nH]c3cc(C)ccc23)CC1 | -6.1% | ? | ? | -9.4 | 18.4µM* | -9.6%
CC(=O)N1c2ccccc2CC1C(=O)NCc1cccc(Cl)c1 (stereo unspecified) | · | ? | -7.9% | · | -29.5% | ·
Cc1cc(C)c2c(CN(Cc3ccccc3)Cc3ccccc3)cc(=O)oc2c1 | -16.6% | 23.1µM* | -0.1% | 18.5 | 16.4µM* | -19.5%
COc1ccccc1CN(C)C(=O)c1cccc(S(=O)(=O)N2CCN(Cc3ccccc3)CC2)c1 | 5.4% | ? | 11.8% | -53.9* | ? | 8.6%
O=C1[C@@H]2Cc3c([nH]c4ccccc34)C(c3ccccc3)N2C(=O)CN1CCO (stereo partly specified) | 0.4% | -1.7% | -4.0% | -0.6 | 18.3% | 9.3%
CCN(CC)C(=O)CSc1nnc2ccc3ccccc3n12 | · | 7.1% | -0.6% | · | -2.3% | ·
CN(C)c1ccc(-c2ccnc3c2CC(C)(C(=O)NCc2ccncc2)O3)cc1 (stereo unspecified) | -4.5% | ? | -4.7% | 2.9 | ? | 0.0%
Cc1nc2ncnn2c(N2CCN(C(c3ccccc3)c3ccccc3)CC2)c1C | -15.4% | 20.6µM* | -13.7% | -8.3 | 13µM* | ?
CC1=C(C(=O)OC2CCCCCCC2)C(c2cc3c(cc2Br)OCO3)CC(=O)N1 (stereo unspecified) | ? | ? | -22.4% | -58.5* | ? | ?
Cc1nn(Cc2ccc(F)cc2)c(Cl)c1/C=N/NC(=O)c1ccccc1 | ? | -0.7% | 0.0% | 22.8 | ? | ?
CCCCC(=O)NNC(=O)c1c(O)c2ccccc2[nH]c1=O | -13.0% | -21.7% | 4.7% | 0.0 | ? | 6.3%
Cc1ccc(Cn2nc3n(c2=O)-c2cc(Cl)ccc2OC3)cc1 | · | -12.2% | -17.8% | · | -18.9% | ·
O=C(NC1CCCC1)C(c1cccs1)N(CC1CCCO1)C(=O)Cc1cccs1 (stereo unspecified) | 0.3% | ? | ? | 6.4 | 20.6µM* | 3.6%
COC(=O)C1OC(OC2CC[C@]3(C)C(CC[C@@]4(C)[C@@H]3CC=C3[C@@H]5CC(C)(C)CC[C@]5(C(=O)OC5OC(CO)C(O)C(O)C5O)CC[C@]34C)C2(C)C)C(O)C(O)C1O[C@H]1OCC(O)C(O)C1O (stereo partly specified) | ? | ? | · | -56.3* | -73.5% | ?
COc1ccc(NC(=O)c2ccc3c(=O)n(-c4ccc(OC)cc4OC)c(=S)[nH]c3c2)c(OC)c1 | 0.3% | 23.1µM* | -23.5% | -11.0 | 20.6µM* | -4.0%
CCOc1ccc(Oc2nc(NCC(C)C)nc(OC)n2)nn1 | 0.9% | 13.9% | -2.7% | 0.0 | -11.9% | 2.3%
Cc1cccc(C)c1OCc1cc(C(=O)N(C)Cc2cc(C3CC3)n[nH]2)no1 | -2.0% | ? | 6.4% | 0.0 | ? | -1.6%
O=C1CC(Sc2ncccn2)C(=O)N1c1ccccc1 (stereo unspecified) | 5.4% | 14.1µM* | -27.1% | -2.6 | ? | 3.0%
Cc1no[n+]([O-])c1COc1cccc(/C=N/Nc2nncn2N)c1 | -4.4% | ? | 56.2% | -7.9 | -15.7% | -0.3%
COCCNc1nc(Oc2cccc(NC(C)=O)c2)c2sc(-c3ccccc3)cc2n1 | -4.6% | ? | -23.9% | -22.2 | ? | -0.2%
CNc1nc(N)c([N+](=O)[O-])c(Nc2ccccc2OC)n1 | -12.0% | ? | 95.8% | -4.2 | 20.6µM* | -22.6%
O=C1C(=O)N(CCS(=O)(=O)c2ccccc2)c2ccc(F)cc21 | -3.7% | 20.6µM* | -18.1% | 2.6 | ? | -22.1%
COc1ccc(-c2nc(S(=O)(=O)c3ccc4c(c3)OCCO4)c(N3CCN(C)CC3)o2)cc1 | · | · | 35.5µM* | · | · | ·
SMILES | HT1080NT lethal | TDP1 cell CPT | 12-LOX inh | IL-1B inflam inh | TDP1 cell noCPT | HT1080 IDH1KD tx
CCN1C(=O)c2cccc3c(S(=O)(=O)Nc4ccccc4OC)ccc1c23 | -0.9% | 11.6µM* | -1.1% | -29.9 | 14.6µM* | -10.6%
Cc1ccc(OS(=O)(=O)c2ccccc2)c(/C=N/N=C2\NC(=O)C(C)S2)c1 (stereo unspecified) | -1.9% | ? | -3.4% | -2.6 | 18.4µM* | -24.1%
COc1cccc(-c2cn3c(n2)sc2cc(C(=O)NCc4cccs4)ccc23)c1 | · | 13µM* | ? | · | 6.51µM* | ·
Cc1nn(Cc2ccccc2)c(Cl)c1/C=C1\NC(=S)NC1=O | 0.2% | ? | 0.0% | -63.6* | 3.7% | -22.3%
O=[N+]([O-])c1ccc2nc(-c3ccccc3[N+](=O)[O-])[nH]c2c1 | -13.1% | 0.1% | 1.5% | ? | -12.0% | -6.7%
O=C(N/N=C/c1ccc(Br)s1)c1c[nH]c2ccccc12 | -5.9% | ? | -10.6% | -80.6* | ? | -24.9%
COc1ccccc1Nc1nc(C)cs1 | 12.3% | -7.9% | ? | 10.3 | 2.4% | 8.2%
Cc1c(C(=O)Nc2ccc(Cl)cc2)c2ccccn2c1CCc1ccncc1 | -14.9% | ? | ? | -59.4* | ? | -2.7%
CCN(CC)C(CNC(=O)c1nn(C)c(=O)c2ccccc12)c1ccccc1 (stereo unspecified) | · | · | 40.1% | · | · | ·
COc1ccc(-n2c(-c3ccc(F)cc3)cnc2SCC(=O)NCc2ccco2)cc1 | 1.5% | -17.9% | -13.2% | ? | -29.7% | -15.0%
C/C(N)=C(/C#N)C(=O)CSc1nc(C2CCCCC2)n(-c2ccccc2)n1 | -21.3% | 13µM*! | -7.6% | -6.4 | ? | -0.1%
CCOc1ccccc1CNC(=O)c1cnn(-c2ccc(C)cc2)c1-n1cccc1 | · | ? | -11.1% | · | 20.6µM* | ·
Cc1ccc(Cl)cc1N1CCN(C(=O)C2CCCN(S(=O)(=O)c3cnc[nH]3)C2)CC1 (stereo unspecified) | 15.7% | 14.6µM* | 20.4% | -2.5 | 23.1µM* | 7.9%
